Data: PubChem BioAssay AID1209 (Sanford-Burnham Center for Chemical Genomics, 2008)
The campaign covered roughly 190,000 compounds. About 810 (0.43%) were called active. The sample holds actives, similar compounds and a random draw of the others, so the mix is not that of the screen. A number with no mark means an inactive call. Rule as the data show it: active = inhibition above about 50%; inactive = the rest.

These molecules were tested against Mannose-6-phosphate isomerase (Homo sapiens) (UniProt P34949) (assay: MPI enzyme activity inhibition – biochemical, fluorescence intensity, coupled assay, primary screen (AID 1209;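 also: plate controls were DMSO vehicle for no effect and wells lacking substrate for full effect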)). Details: purified PMI enzyme, at 20 µM, active compounds read high.
Mannose-6-phosphate isomerase (Homo sapiens), sequence (P34949 whole entry, looked up): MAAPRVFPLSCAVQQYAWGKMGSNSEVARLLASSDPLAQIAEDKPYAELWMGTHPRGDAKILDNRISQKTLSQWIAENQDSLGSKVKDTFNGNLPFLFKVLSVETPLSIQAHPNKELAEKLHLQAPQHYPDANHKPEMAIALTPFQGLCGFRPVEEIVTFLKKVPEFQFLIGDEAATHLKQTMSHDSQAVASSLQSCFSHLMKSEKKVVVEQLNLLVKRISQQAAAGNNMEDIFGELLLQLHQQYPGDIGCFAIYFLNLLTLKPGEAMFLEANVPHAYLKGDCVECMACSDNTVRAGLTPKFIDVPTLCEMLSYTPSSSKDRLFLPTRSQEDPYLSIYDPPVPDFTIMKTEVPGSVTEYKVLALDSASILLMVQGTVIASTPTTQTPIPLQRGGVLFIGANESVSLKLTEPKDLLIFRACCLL
In the case of `COc1cc(/C=N/NC(=O)c2cc3ccccc3cc2O)ccc1OCCN1CCCCC1`, the inhibition is reported as 73.9% (active).
`CCCCNC(c1ccccc1)c1ccncc1` (centres undefined) was tested, and the inhibition was 6.1%.
Molecule `COc1ccc2c(C#N)c3ccccn3c2c1` has an inhibition of 39.7%.
With `CC(=O)Nc1nc(SCc2ccc(Cl)cc2Cl)n[nH]1` the inhibition was 2%.
`Cc1cccc(NC(=O)N(C)Cc2cccs2)c1` was tested, and the inhibition was 0.5%.
`Cc1ccc2nsnc2c1N` was tested, and the inhibition was 8.5%.
In the case of `Cc1nc(NC(=O)c2ccccc2)sc1-c1csc(Nc2cccc(Cl)c2)n1`, the inhibition is reported as 0.6%.
Work on `O=C1CCC([N+](=O)[O-])C(c2ccccc2Cl)N1` (centres undefined) yielded an inhibition of 2.8%.
With `Cc1c(C(=O)N/N=C/c2ccc(-c3ccccc3[N+](=O)[O-])o2)sc(N)c1C#N` the inhibition was 55.1% (active).
For `Cc1cc(C)n2ncnc2n1`, the inhibition was 5.9%.
For `Cc1ccc(NC(=O)NC(=O)N(C(C)C)S(C)(=O)=O)nc1`, the inhibition was -7.9%.
In the case of `CC1=C(C(=O)Nc2ccccc2C)C2(CCCCC2)C(C(N)=O)C(=S)N1` (centres undefined), the inhibition is reported as -53.8%.
In the case of `CCOc1cccc(CNc2ccc(O)cc2)c1OCc1ccc(Cl)cc1`, the inhibition is reported as 53.9% (active).
`CC(C)NC(=O)C1CCN(Cc2cnn(-c3ccccc3)c2-n2cccc2)CC1` gave an inhibition of -1.9%.
In the case of `COc1ccc(-n2c(=S)[nH]c3c(sc(=S)n3-c3ccccc3)c2=O)c(OC)c1`, the inhibition is reported as 62.6% (active).
For `Cc1cc(C)cc(-n2c(O)c(C=NC3CCS(=O)(=O)C3)c3ccccc3c2=O)c1` (centres undefined), the inhibition was 14.1%.
In the case of `COc1ccccc1-n1cnnc1SCC(=O)Nc1cccc(S(=O)(=O)N2CCCCC2)c1`, the inhibition is reported as 7.9%.
`COc1cccc(C=Nc2cc(C)cc(C)c2)c1O` showed an inhibition of -1.7%.
`O=C(N/N=C\c1ccc(-c2ccccc2[N+](=O)[O-])o1)C1COc2cc3ccccc3cc2O1` (centres undefined) was tested, and the inhibition was 70.2% (active).
`COC(=O)c1cc(=O)nc2sc(-c3ccccc3)nn12` gave an inhibition of -2.3%.
For `COc1cc(C(=O)ON=C2C(C)=CC(=O)C=C2C)cc(OC)c1OC`, the inhibition was 59.4% (active).
For `Nc1c2c(nc3ccc(Br)cc13)N(c1ccccc1)CC2`, the inhibition was 17%.
With `COc1ccc(N2C(=O)CC(Sc3ncn[nH]3)C2=O)c(OC)c1` (centres undefined) the inhibition was 73.4% (active).
In the case of `COC(=O)[C@@]1(Cc2ccc(F)cc2)[C@H]2c3cc(C(=O)N4CCCC4)n(CCO)c3C[C@H]2CN1C(=O)c1ccccc1`, the inhibition is reported as 1.6%.
Molecule `CN(C)C(=O)CCSc1nnc(-c2ccncc2)o1` has an inhibition of -4.7%.
For `COc1ccc(NS(=O)(=O)c2ccc(OCC(=O)N3CCOCC3)cc2)cc1`, the inhibition was 10.6%.
`N#Cc1ccc(N=c2ssnc2Cl)cc1` was tested, and the inhibition was 81.2% (active).
In the case of `N#Cc1c(N2CCCC2)nc(N)c2c(N)nc(N3CCCC3)cc12`, the inhibition is reported as 6.9%.
`Cc1nc2ccccc2n1CC(=O)OCC(=O)NCc1ccccc1` gave an inhibition of -3%.
For `Cc1c(C)n(C(=O)CN2CCC(C(N)=O)CC2)c2ccccc12`, the inhibition was 7.2%.
For `Cc1cccc(C(=O)NC2CC3CCCC(C2)N3S(=O)(=O)c2ccccc2)c1` (centres undefined), the inhibition was 12.2%.
In the case of `COc1ccc(N2CCC(CNC(=O)Nc3ccc(Cl)cc3)C2)cc1` (centres undefined), the inhibition is reported as 37%.
`c1ccc2c(c1)[nH]c1c(N3CCOCC3)ncnc12` showed an inhibition of 7.2%.
Molecule `CCOC(=O)c1oc2ccccc2c1NC(=O)CN1CCOCC1` has an inhibition of -0.8%.
For `CCOC(=O)c1ccc(NC(=O)CCC2COc3ccccc3O2)cc1` (centres undefined), the inhibition was 14.5%.
`Cc1ccc(C)c(N(CC(=O)N/N=C/c2ccc(-c3ccc([N+](=O)[O-])cc3)o2)S(=O)(=O)c2ccccc2)c1` was tested, and the inhibition was 10.6%.
In the case of `CC1=CC(=O)C=C(C)C1=NOc1ccccc1[N+](=O)[O-]`, the inhibition is reported as 25.5%.
`COCCN=c1scc(-c2ccccc2)n1/N=C/c1c[nH]c2ccccc12` gave an inhibition of 25.3%.
`Cc1noc(C)c1C(=O)OCC(=O)NC1CC1` was tested, and the inhibition was 1.3%.
`O=C(Nc1ccc(N=Nc2ccccc2)cc1)c1ccc(Cl)cc1Cl` was tested, and the inhibition was 57.5% (active).
Molecule `Cc1cc(N/N=C/c2ccc(Cl)cc2Cl)nc(NCc2ccccc2)n1` has an inhibition of 20.3%.
For `Cc1cc(=O)c2ccccc2s1`, the inhibition was -2.5%.
`CNC(=O)CN1C(=O)c2cccc3cccc1c23` gave an inhibition of -1.5%.
Molecule `O=[N+]([O-])c1cc2oc3c(c2c(C=NCc2ccccc2)c1O)CCCC3` has an inhibition of 6.3%.
Work on `CCc1cccc(CC)c1NC(=O)c1cc(CN2C(=O)c3ccccc3C2=O)ccc1OC` yielded an inhibition of 3%.
For `O=C(Cc1ccccc1F)OCC(=O)N1CCN(C(=O)c2ccco2)CC1`, the inhibition was -7.8%.
Molecule `Cc1ccc(C)c(NC(=O)CSc2nnc(C)c(=O)n2N)c1` has an inhibition of -3%.
`O=C(O)CCCN=Cc1c(O)c2ccccc2oc1=O` showed an inhibition of 3.2%.
In the case of `Cc1ccc(NC(=S)N(CCCN2CCC(C)CC2)Cc2ccco2)cc1`, the inhibition is reported as 81.3% (active).
`Cc1ccc2nc3c(c(N)c2c1)CCN3c1ccccc1` gave an inhibition of 0.5%.
In the case of `CCCC(=O)n1nc(-c2cccnc2)nc1NCc1ccc(OC)cc1`, the inhibition is reported as 86.5% (active).
In the case of `CC(C)C[C@H](NS(=O)(=O)c1ccc(Br)cc1)C(=O)O`, the inhibition is reported as 5.2%.
Work on `Cc1ccc(NC(=O)Cn2cc(C(F)(F)F)cc(Cl)c2=O)cc1Cl` yielded an inhibition of 3.2%.
Work on `CC(C)(CNS(C)(=O)=O)SCc1ccc(Cl)cc1` yielded an inhibition of -12.2%.
`O=C(c1cc(-c2ccco2)on1)N1CCOCC1` gave an inhibition of 20.8%.
With `Cc1ccccc1NS(=O)(=O)c1ccc(C(=O)OCC(=O)NCC(C)C)cc1` the inhibition was -11.1%.
Molecule `CCOC(=O)C1CCCN(C(=O)c2ccc(Cl)c(S(=O)(=O)N3CCCCCC3)c2)C1` (centres undefined) has an inhibition of -22.1%.
Work on `Cc1cc2n(n1)SC(Nc1cc(Cl)ccc1Cl)N2` (centres undefined) yielded an inhibition of 19.6%.
`O=C(OCc1cc2ccccc2[nH]c1=O)C1CCCCC1` was tested, and the inhibition was -2.3%.
With `COc1ccc(-c2csc(Nc3ccc(C)cn3)n2)cc1` the inhibition was -1.5%.
`COC(=O)c1ccc2c(c1)C(C)(C)C(/C=C/c1ccc(O)cc1)=[N+]2C` was tested, and the inhibition was 72% (active).
`CC(=O)C1=C(c2ccccc2)NC(=O)NC1c1ccc(O)c(O)c1` (centres undefined) was tested, and the inhibition was 61.3% (active).
Work on `Cc1ccc(C2=NN(C(=S)Nc3ccccc3)C(c3ccco3)C2)cc1` (centres undefined) yielded an inhibition of 8.2%.
`CS(=O)(=O)Nc1ccc2[nH]c(=O)[nH]c2c1` gave an inhibition of 3.3%.
With `O=C(CSc1nnc(-c2c[nH]c3ccccc23)o1)c1ccc(-c2ccccc2)cc1` the inhibition was 9%.
With `CC1CCCCN1Cc1c(O)ccc2c(=O)c(-c3nc4ccccc4s3)c(N)oc12` (centres undefined) the inhibition was 58% (active).
`O=C(CSc1nnnn1-c1ccccc1)N1CCc2ccccc2C1` gave an inhibition of 4%.
`O=C(CCN1CCN(c2ccccc2F)CC1)Nc1ccccc1F` showed an inhibition of -9.9%.
`CCOC(=O)/C(C(=O)Nc1ccc(Br)cc1)=C1/NC(C)(C)Cc2ccccc21` gave an inhibition of 3.3%.
Molecule `O=[N+]([O-])c1ccc(O)c2ncccc12` has an inhibition of -7.5%.
With `COc1ccc(C(O)Cc2nc3ccccc3n2C)cc1OC` (centres undefined) the inhibition was -8.6%.
Work on `CCc1ccc(C(=O)CSc2ncn[nH]2)cc1` yielded an inhibition of 42.1%.
With `CCC(c1nnnn1Cc1cccs1)N1CCN(C2CCCC2)CC1` (centres undefined) the inhibition was 0%.
Work on `CCc1ccccc1N1CSC2=C(C#N)C(c3cc(OC)c(OC)cc3OC)CC(=O)N2C1` (centres undefined) yielded an inhibition of 46%.
`CC1(C)Cc2ccccc2C2=NNC(=O)C2=N1` was tested, and the inhibition was 84% (active).
For `O=C(O)c1ccc(S(=O)(=O)N2CCCCCC2)cc1`, the inhibition was 2.4%.
In the case of `O=C(Cc1ccc(Cl)cc1)Nc1cccc(S(=O)(=O)Nc2ccccc2F)c1`, the inhibition is reported as 23.4%.
In the case of `COc1ccc(Nc2nc(C)cc(=O)[nH]2)cc1`, the inhibition is reported as 5.6%.
With `CC(C)c1nc(CN2CCCCC2)cc(=O)[nH]1` the inhibition was 8.6%.
Molecule `COc1ccccc1NS(=O)(=O)c1ccc2oc(SCc3ccc(C#N)cc3)nc2c1` has an inhibition of 23.3%.
Molecule `O=C1NC(=S)S/C1=C/c1ccc(N2CCOCC2)o1` has an inhibition of -25.3%.
Work on `Cc1ccc(C(C)(C)C)cc1S(=O)(=O)NC(=O)c1ccccc1` yielded an inhibition of -10.8%.
`CC(C)CNC(=S)N(Cc1ccco1)Cc1cc2cc3c(cc2[nH]c1=O)OCCO3` was tested, and the inhibition was 19.9%.
Molecule `COc1ccc(CC(=O)N2CCN(C(=O)Cc3ccc(OC)cc3)CC2)cc1` has an inhibition of 7.3%.
`CC(=O)Nc1ccc(Nc2cc(N3CCOCC3)c3nonc3c2[N+](=O)[O-])cc1` was tested, and the inhibition was -2.7%.
Work on `O=C(CN1CCN(Cc2ccccc2)CC1)c1ccccc1` yielded an inhibition of 2%.
In the case of `CCOC(=O)CC1C(=O)NCCN1C(=O)c1cccc(C(F)(F)F)c1` (centres undefined), the inhibition is reported as -0.3%.
For `O=[N+]([O-])c1c(NCCCO)cc(SCc2ccco2)c2nonc12`, the inhibition was 20.8%.
In the case of `CCOC(=O)c1sc(NC(=O)c2cc(-c3ccccc3)nc3ccccc23)c(C#N)c1C`, the inhibition is reported as 79% (active).
With `Cc1ccc(C)c(NC(=S)N(Cc2ccc(Cl)cc2)Cc2ccc(C(=O)O)cc2)c1` the inhibition was -4.3%.
For `CC(C)(C)c1ccc(C(=O)CSc2n[nH]c(=O)[nH]c2=O)cc1`, the inhibition was -4.4%.
For `Cc1ccc(CN(c2ccc(C(=O)NCc3cccnc3)cc2)S(C)(=O)=O)cc1`, the inhibition was -2.9%.
`COC(=O)c1nn(-c2ccccc2)c(=O)cc1Oc1ccc(Cl)cc1` gave an inhibition of -15.5%.
`Cn1cc2ccc(N)cc2n1` was tested, and the inhibition was 72.9% (active).
